Data published in the supplement of paper PMC12669032.
Unmarked numbers belong to inactive results.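 The calls were made as follows: active = AUC reduced over 20% with Padj below 0.05 in at least 2 of 3 replicates; inactive = otherwise.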

Experiments:
Test in all cases: growth AUC relative to DMSO control (median of replicates) (fraction); higher = more growth (less inhibition), active = hit call of the paper
Conditions in all cases: 20 µM; 24 h
Akkermansia muciniphila = system: Akkermansia muciniphila
Method in brief: (§1)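 Gut bacterial monocultures were grown anaerobically at 37 °C in mGAM, starting at OD600 0.05, with 20 µM compound (1% DMSO) in round-bottom 96-well plates under pierced gas-permeable seals. OD600 was read hourly for 24 h. Area under the growth curve (minimum OD set to 0) was normalised to the plate median of DMSO controls, or to row and column medians on the industrial chemical plate. The value is the median of three biological replicates grown on separate days.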

Bacteroides caccae = system: Bacteroides caccae
Method in brief: as §1

Bacteroides clarus = system: Bacteroides clarus
Method in brief: as §1

Bacteroides dorei = system: Bacteroides dorei
Method in brief: as §1

Bacteroides stercoris = system: Bacteroides stercoris
Method in brief: as §1

[1] = system: Bacteroides thetaiotaomicron
Method in brief: as §1

Bacteroides uniformis = system: Bacteroides uniformis
Method in brief: as §1

[2] = system: Bifidobacterium longum subsp. longum
Method in brief: as §1

Clostridium difficile = system: Clostridium difficile
Method in brief: as §1

Collinsella aerofaciens = system: Collinsella aerofaciens
Method in brief: as §1

Row | Structure (SMILES) | growth AUC (Akkermansia muciniphila) | growth AUC (Bacteroides caccae) | growth AUC (Bacteroides clarus) | growth AUC (Bacteroides dorei) | growth AUC (Bacteroides stercoris) | growth AUC [1] | growth AUC (Bacteroides uniformis) | growth AUC [2] | growth AUC (Clostridium difficile) | growth AUC (Collinsella aerofaciens)
1 | CNC(=O)c1cc(Cl)cc(C)c1NC(=O)c1cc(Br)nn1-c1ncccc1Cl | 0.893 | 1 | 0.952 | 0.999 | 0.946 | 0.967 | 0.976 | 0.969 | 0.964 | 1.02
2 | CC(C)C(C(=O)OC(C#N)c1cccc(Oc2ccccc2)c1)c1ccc(Cl)cc1 (stereo not given) | 0.88 | 0.977 | 1 | 0.935 | 1.1 | 1.02 | 0.986 | 0.765 | 1.01 | 0.903
3 | CCOP(=O)(OCC)Oc1ccc(S(C)(=O)=O)cc1 | 1.01 | 0.99 | 0.995 | 1.01 | 0.937 | 0.997 | 1.03 | 1.04 | 0.991 | 1.01
4 | O=C1c2ccccc2C(=O)N1SC(Cl)(Cl)Cl | 1 | 1.02 | 0.977 | 1.04 | 0.995 | 0.999 | 1.05 | 0.988 | 1.01 | 0.983
5 | Oc1ccc(Cc2ccc(O)cc2)cc1 | 0.954 | 0.992 | 1.03 | 0.998 | 1.05 | 1.02 | 1.01 | 0.975 | 1.02 | 1.01
6 | CC(=O)O.NC(N)=NCCCCCCCCNCCCCCCCCN=C(N)N | 0.836 | 0.279 (active) | 0.442 (active) | 0.638 (active) | 0.186 (active) | 0.0333 (active) | 0.115 (active) | 0.136 (active) | 0.984 | 0.618 (active)
7 | CC(C)(C)[C@@H](O)[C@H](Oc1ccc(Cl)cc1)n1cncn1 | 1.06 | 0.904 | 1.02 | 0.953 | 1.25 | 0.948 | 0.975 | 0.998 | 1 | 0.988
8 | O=C(O)c1ccc(=O)[nH]c1 | 1.06 | 1.02 | 1.01 | 1.02 | 0.972 | 0.984 | 1.01 | 1 | 1.01 | 0.977
9 | O=NN(CCO)CCO | 1.01 | 1.01 | 1.02 | 0.979 | 1.18 | 1.01 | 1.02 | 0.837 | 1.01 | 0.994
10 | O=C(NC(=O)c1c(F)cccc1F)Nc1ccc(Cl)c(Oc2ncc(C(F)(F)F)cc2Cl)c1 | 1.14 | 0.985 | 1.02 | 1.1 | 0.98 | 1.01 | 1.02 | 0.917 | 1.1 | 1.08
11 | COC(=O)Nc1cccc(OC(=O)Nc2cccc(C)c2)c1 | 0.871 | 0.991 | 0.983 | 1.02 | 0.99 | 1.01 | 0.994 | 1.03 | 1.02 | 0.926
12 | CC(CCl)OP(=O)(OC(C)CCl)OC(C)CCl (mixture of isomers) | 1.14 | 1 | 0.998 | 0.973 | 0.994 | 1 | 0.958 | 1.05 | 1.02 | 0.951
13 | CCOC(=O)N(C)C(=O)CSP(=S)(OCC)OCC | 1.11 | 1.04 | 0.999 | 1.01 | 1.01 | 0.994 | 0.991 | 0.991 | 1.01 | 0.997
14 | CCOCN(C(=O)CCl)c1c(C)cccc1CC | 0.969 | 1.01 | 0.995 | 1.04 | 1 | 0.967 | 0.968 | 0.986 | 0.983 | 1.03
15 | O=[N+]([O-])c1cc(C(F)(F)F)c(Cl)c([N+](=O)[O-])c1Nc1ncc(C(F)(F)F)cc1Cl | 1.01 | 0.55 (active) | 0.322 (active) | 0.672 (active) | 0.00814 (active) | 0.0138 (active) | 0.0147 (active) | 0.705 (active) | 0.914 | 0.886
16 | COc1cnc(OC)n2nc(NS(=O)(=O)c3c(OCC(F)F)cccc3C(F)(F)F)nc12 | 0.962 | 1.03 | 1.01 | 0.993 | 0.991 | 1.01 | 1.01 | 0.994 | 0.993 | 0.991
17 | CC(Oc1ccc(Cl)cc1Cl)C(=O)O (stereo not given) | 1.09 | 1.02 | 0.987 | 0.942 | 0.981 | 1 | 0.979 | 1.04 | 1.01 | 0.976
18 | Cc1ccccc1[N+](=O)[O-] | 1 | 0.996 | 1 | 1.02 | 1.01 | 1.01 | 0.995 | 0.991 | 1 | 1
19 | Clc1ccc(C(c2ccc(Cl)cc2)C(Cl)Cl)cc1 | 1.03 | 0.927 | 0.899 | 0.888 | 0.662 (active) | 0.933 | 0.984 | 1.06 | 1.03 | 0.873
20 | CN/C(=N\[N+](=O)[O-])NCc1cnc(Cl)s1 | 0.906 | 0.93 | 1.02 | 1.03 | 1.17 | 1 | 1 | 1.03 | 0.979 | 0.988
21 | CCOP(=S)(OCC)SCSP(=S)(OCC)OCC | 0.958 | 1 | 0.949 | 0.974 | 1.04 | 1.01 | 0.981 | 1.03 | 0.995 | 0.996
22 | COc1cc(OC)nc(NC(=O)[N-]S(=O)(=O)c2ncccc2OCC(F)(F)F)n1.[Na+] | 1.07 | 0.973 | 0.982 | 0.995 | 0.888 | 0.77 (active) | 1.02 | 1.07 | 1 | 1
23 | COP(=S)(OC)SCN1C(=O)c2ccccc2C1=O | 0.901 | 0.971 | 0.966 | 1 | 0.97 | 0.978 | 0.975 | 0.951 | 0.94 | 0.965
24 | CC1(C)[C@H](/C=C(\Cl)C(F)(F)F)[C@@H]1C(=O)O[C@@H](C#N)c1cccc(Oc2ccccc2)c1 | 1.14 | 0.983 | 0.994 | 0.972 | 0.971 | 0.997 | 0.984 | 0.963 | 0.988 | 0.932
25 | CC(C)N(C(=O)SCC(Cl)=C(Cl)Cl)C(C)C | 1.26 | 1 | 1.02 | 0.955 | 0.955 | 0.999 | 0.989 | 1.01 | 0.994 | 0.953
26 | C=CCC1=C(C)C(OC(=O)[C@@H]2[C@@H](C=C(C)C)C2(C)C)CC1=O (stereo not given in full) | 1.01 | 0.983 | 1.02 | 1.05 | 1.08 | 0.96 | 1.01 | 1 | 1.04 | 1.03
27 | Cc1nc(N(C)C)nc(OC(=O)N(C)C)c1C | 1.02 | 0.997 | 0.989 | 1.05 | 1.05 | 1.02 | 0.977 | 0.826 | 1.05 | 1.04
28 | CC(C)=CC1C(C(=O)OCc2coc(Cc3ccccc3)c2)C1(C)C (stereo not given) | 0.878 | 0.995 | 0.943 | 1 | 0.965 | 0.973 | 0.988 | 0.899 | 1.02 | 0.936
